Screens from PubChem BioAssay.
The list is not random: actives were taken first. Their share in the collection is about 6.7%.
C diff HTS – inhibitors of Clostridium difficile growth; Clostridium difficile clinical isolate growth, OD600, 24 h; stronger effect = lower value; 86,000 compounds, 0.25% hits; growth activity, negative = inhibition, % at 16 µg/mL (by protocol); AID 1259249;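 active means mean growth activity at or below -80% and every replicate also at or below -80%; inconclusive means mean at or below -80% but some replicate above -80%; inactive means mean growth activity above -80%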;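 further: 0% = DMSO wells and -100% = levofloxacin 16 µg/mL wells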
T cruzi growth-1 – inhibitors of T. cruzi proliferation. T. cruzi beta-gal in NIH3T3, GalScreen luminescence, 90 h. inhibition, % at 8.34 µM. 77,000 compounds, 5.9% hits;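 active means mean inhibition above about 93%, with at least 55% of replicates each passing it, limit read from the data, passing the limit was not always enough; inconclusive means only one of those two conditions holds; inactive means neither condition holds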
Pf Dd2 inh – P. falciparum Dd2 growth inhibition; SYBR Green, 72 h; stronger effect = lower value; activity change, % at 10 µM; 94,000 compounds, 2.3% hits; in the data active means activity change below about -80%; inconclusive means no clear call, values can overlap the other calls
T cruzi growth-2 – Trypanosoma cruzi proliferation inhibition. shares compounds with T cruzi growth-1. T. cruzi beta-gal in NIH3T3, GalScreen luminescence, 90 h. inhibition, % at 8.35 µM. 5,600 compounds, 72% hits;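 active means mean replicate inhibition above about 95% and at least 55% of replicates individually reaching it, limit read from the data; inconclusive means only one of the two criteria is met; inactive means neither criterion is met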
T cruzi growth-3 – inhibitors of T. cruzi proliferation. shares compounds with T cruzi growth-1. T. cruzi beta-gal in NIH3T3, GalScreen luminescence, 90 h. inhibition, % at 2.09 µM. 5,600 compounds, 21% hits. AID 651740;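 active means mean inhibition above about 95%, with at least 55% of replicates also reaching it, limit read from the data; inconclusive means meets just one of the two conditions; inactive means meets neither condition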;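 further: plate controls were neutral control median for no effect and positive control median for full effect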
3T3 cytotox – cytotoxicity in mouse NIH/3T3 fibroblasts; shares compounds with T cruzi growth-1; NIH/3T3 viability, CellTiter-Glo ATP luminescence, 90 h; cytotoxicity (signal decrease), % at 8.35 µM; 5,600 compounds, 14% hits; AID 651742;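 active means mean signal decrease across replicates above about 35% based on untreated-well scatter, with enough replicates individually passing, limit read from the data; inconclusive means no rule stated though some were filed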;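 further: 0% = median of neutral control wells and 100% = median of positive control wells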
3T3 cytotox 2 – NIH/3T3 (mouse) viability loss; shares compounds with T cruzi growth-1; NIH/3T3 viability, CellTiter-Glo ATP luminescence, 90 h; inhibition, % at 24.9 µM; 5,600 compounds, 56% hits; AID 651744;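 active means mean loss of cell viability signal at or above a set limit, and enough replicates individually reaching it; inconclusive means meets only the mean limit or only the replicate share; inactive means meets neither condition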;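 further: 0% = median of neutral control wells and 100% = median of positive control wells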
Numbers without * were called inactive; ? = inconclusive; nt = no result given.

SMILES	C diff HTS	T cruzi growth-1	Pf Dd2 inh	T cruzi growth-2	T cruzi growth-3	3T3 cytotox	3T3 cytotox 2
C[C@H]1CN([C@@H](C)CO)C(=O)Cc2cc(NC(=O)C3CC3)ccc2O[C@H]1CN(C)Cc1ccc(C(=O)Nc2ccccc2N)cc1	-1.5	18.2	-38.3	nt	nt	nt	nt
C[C@@H]1CN([C@H](C)CO)C(=O)Cc2cc(NC(=O)Cn3cnnn3)ccc2O[C@H]1CN(C)S(=O)(=O)c1cccs1	-5.9	24.9	16.2	nt	nt	nt	nt
CC(C)NC(=O)Nc1ccc2c(c1)C(=O)N([C@H](C)CO)C[C@H](C)[C@H](CN(C)Cc1ccc(Cl)c(Cl)c1)OCCCC[C@@H](C)O2	11.2	nt	nt	nt	nt	nt	nt
CNC[C@@H]1OCCCC[C@@H](C)Oc2ccc(NC(=O)c3ccccc3)cc2C(=O)N([C@@H](C)CO)C[C@H]1C	-4.3	46.6	14.9	nt	nt	nt	nt
Cc1cc(C(=O)Nc2cccc3c2O[C@@H](CN(C)Cc2ccc4c(c2)OCO4)[C@@H](C)CN([C@H](C)CO)C3=O)n(C)n1	-1.2	40.1	2.8	nt	nt	nt	nt
Cc1ccccc1S(=O)(=O)N1CC[C@@H]2[C@@H](CO)Nc3ccc(-c4ccccc4F)cc3[C@@H]21	7.2	119.0*	-13.3	102.0*	84.9	39.4*	103.8*
C[C@H](CO)N1C[C@H](C)[C@@H](CN(C)Cc2ccncc2)OCCCC[C@H](C)Oc2ccc(NC(=O)CCC(F)(F)F)cc2C1=O	-1.5	26.9	33.2	nt	nt	nt	nt
O=C(C1CCC1)N1CCCCN2[C@H](CO)[C@@H](c3ccc(C#CC4(O)CCCC4)cc3)[C@H]2C1	-5.7	-19.8	11.0	nt	nt	nt	nt
CN1c2ccc(-c3cccc(F)c3)cc2[C@@H]2[C@@H](CCN2C(=O)C2CC2)[C@H]1CO	-10.2	100.3*	-23.0	102.3*	101.1*	22.3	90.9*
COc1ccc(-c2ccc([C@@H]3[C@@H](CO)N(C(=O)NC4CCCC4)[C@H]3C#N)cc2)cc1	7.9	?	-33.8	29.6	-4.8	-2.4	-12.4
O=C(C1CCCC1)N1C[C@@H]2N[C@H](C1)C2c1ccc(-c2ccncc2)cc1 (stereo not given in full)	-1.8	nt	-1.4	nt	nt	nt	nt
C[C@@H]1CCCCO[C@@H](CN(C)S(=O)(=O)c2cccs2)[C@@H](C)CN([C@H](C)CO)C(=O)c2cc(N(C)C)ccc2O1	2.1	58.5	-25.4	nt	nt	nt	nt
CC(C)NC(=O)Nc1ccc2c(c1)C(=O)N([C@@H](C)CO)C[C@@H](C)[C@H](CN(C)C(=O)Nc1ccc(C(F)(F)F)cc1)OCCCC[C@@H](C)O2	-0.5	102.2*	-28.7	102.4*	8.6	14.0	6.9
COCCNC(=O)C[C@H]1C[C@@H]2c3cc(NS(C)(=O)=O)ccc3O[C@@H]2[C@@H](CO)O1	3.5	1.0	31.2	nt	nt	nt	nt
O=C(C1CC1)N1CCCCN2[C@H](CO)[C@H](c3ccc(C#CC4CC4)cc3)[C@@H]2C1	-13.3	46.2	10.0	nt	nt	nt	nt
C[C@@H]1CCCCO[C@H](CN(C)C(=O)Nc2ccc(F)cc2)[C@H](C)CN([C@H](C)CO)C(=O)c2cc(NC(=O)Cc3ccccc3)ccc2O1	7.6	105.2*	-85.4*	111.1*	53.3	-11.7	-6.8
C[C@H](CO)N1C[C@H](C)[C@@H](CN(C)C(=O)C2CCC2)Oc2cc(C#Cc3ccncc3)ccc2S1(=O)=O	1.7	-76.2	-12.7	nt	nt	nt	nt
C[C@@H]1CN([C@H](C)CO)C(=O)Cc2cc(NC(=O)CCCCCC(=O)Nc3ccccc3N)ccc2O[C@H]1CN(C)Cc1ccccc1	-12.3	21.1	-53.0	nt	nt	nt	nt
C[C@@H]1CCCCO[C@H](CN(C)C(=O)NC2CCCCC2)[C@@H](C)CN([C@H](C)CO)C(=O)c2cc(NC(=O)Nc3cccc4ccccc34)ccc2O1	-5.5	103.7*	-34.9	108.8*	30.3	-21.0	-15.0
COCC(=O)N1[C@H](C(=O)Nc2ccccc2)[C@@H](CO)[C@@H]2Cn3c(ccc(-c4ccc(F)cc4)c3=O)[C@@H]21	0.4	10.1	7.3	nt	nt	nt	nt
C[C@H](CO)N1C[C@H](C)[C@H](CN(C)Cc2cccnc2)Oc2ncc(-c3cccc(F)c3)cc2C1=O	-8.7	24.1	-5.3	nt	nt	nt	nt
C[C@H](CO)N1C[C@H](C)[C@H](CN(C)Cc2ccccn2)Oc2cc(C#CCN(C)C)ccc2S1(=O)=O	-3.0	89.0	-28.9	nt	nt	nt	nt
C[C@@H]1CN([C@H](C)CO)C(=O)Cc2cc(NC(=O)Nc3ccc4c(c3)OCO4)ccc2O[C@H]1CN(C)Cc1ccc2c(c1)OCO2	-8.0	26.7	13.2	nt	nt	nt	nt
C[C@H](CO)N1C[C@H](C)[C@@H](CN(C)Cc2ccccc2)Oc2c(NC(=O)c3ccc(-c4nccs4)cc3)cccc2C1=O	9.8	69.4	-6.4	nt	nt	nt	nt
O=C(Nc1cc(F)ccc1F)N1CCCCN2[C@H](C1)[C@@H](c1ccc(-c3cncnc3)cc1)[C@@H]2CO	3.9	104.5*	13.9	3.6	-13.9	-15.9	-2.4
SMILES	C diff HTS	T cruzi growth-1	Pf Dd2 inh	T cruzi growth-2	T cruzi growth-3	3T3 cytotox	3T3 cytotox 2
O=C(C[C@@H]1C[C@H]2c3cc(NS(=O)(=O)c4ccc(F)cc4)ccc3O[C@H]2[C@@H](CO)O1)NCc1ccc(Oc2ccccc2)cc1	nt	114.5*	-16.0	?	54.3	36.6*	67.1*
C[C@@H]1CN([C@H](C)CO)S(=O)(=O)c2ccc(/C=C/c3ccccc3)cc2O[C@H]1CN(C)Cc1ccccc1	5.6	87.1	-31.0	nt	nt	nt	nt
C/C=C/c1ccc2c(c1)O[C@H](CN(C)Cc1cccnc1)[C@@H](C)CN([C@@H](C)CO)S2(=O)=O	-5.6	114.4*	-14.0	102.8*	105.2*	26.6	54.1*
C[C@H]1CCCCO[C@H](CN(C)S(=O)(=O)c2ccc(Cl)cc2)[C@@H](C)CN([C@@H](C)CO)C(=O)c2cc(NC(=O)Cc3ccccc3)ccc2O1	8.3	112.0*	-81.3*	103.3*	84.3	1.0	-2.8
N#Cc1cccc(-c2ccc([C@@H]3[C@@H](CO)N4CCCCN(C(=O)Nc5ccc(F)cc5)C[C@@H]34)cc2)c1	39.3	109.1*	3.8	105.8*	75.1	46.6*	98.0*
COCC#Cc1ccc2c(c1)O[C@H](CN(C)S(=O)(=O)c1cccc(OC)c1)[C@@H](C)CN([C@@H](C)CO)S2(=O)=O	1.7	58.1	-41.4	nt	nt	nt	nt
O=C(CCN1CCCCC1)NCC[C@@H]1CC[C@H](NC(=O)C2CCC2)[C@@H](CO)O1	1.3	nt	-51.3	nt	nt	nt	nt
O=C(C[C@H]1C[C@H]2c3cc(NC(=O)NC4CCCCC4)ccc3O[C@H]2[C@@H](CO)O1)NCC(F)(F)F	nt	-14.3	15.5	nt	nt	nt	nt
CCCC#Cc1ccc([C@@H]2[C@H]3CN(Cc4cccnc4)CCCCN3[C@H]2CO)cc1	-3.0	91.6	-8.2	nt	nt	nt	nt
C[C@@H]1CCCCO[C@@H](CN(C)Cc2ccc(C(F)(F)F)cc2)[C@@H](C)CN([C@H](C)CO)C(=O)c2cc(NC(=O)Nc3ccc4c(c3)OCO4)ccc2O1	nt	100.2*	36.4	101.3*	20.9	-8.7	-9.6
Cc1noc(C)c1S(=O)(=O)Nc1ccc2c(c1)C(=O)N([C@@H](C)CO)C[C@@H](C)[C@@H](CN(C)C(=O)NC(C)C)O2	0.5	-51.3	24.7	nt	nt	nt	nt
CN(C)C(=O)[C@@H]1[C@@H](CO)[C@@H]2Cn3c(cccc3=O)[C@H]1N2CC1CCCC1	-7.8	nt	1.6	nt	nt	nt	nt
